Compound activity (PubChem BioAssay)
Compounds with a hit are over-represented: about 12% of the library has one in this group of screens.
HP1b binding inh – HTS for Inhibitors of HP1-beta Chromodomain Interactions with Methylated Histone Tails; hit rate 0.56% among 390,000; Chromobox protein homolog 1 (Homo sapiens), P83916; AID 540317, 2011; AlphaScreen HP1-beta / biotin-H3K9me3 peptide binding; Potency, µM (highest dose often 114 µM), hits mostly inhibitors; note: nearly all actives have a fitted effect of over 70% in size
Target sequence (P83916 whole entry, looked up): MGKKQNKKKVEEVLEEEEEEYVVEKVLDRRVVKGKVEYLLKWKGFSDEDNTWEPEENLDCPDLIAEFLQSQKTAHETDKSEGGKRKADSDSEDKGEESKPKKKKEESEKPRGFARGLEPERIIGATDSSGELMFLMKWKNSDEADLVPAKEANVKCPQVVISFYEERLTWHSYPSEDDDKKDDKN
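Compound inhibition of the preformed complex between 50 nM HP1-beta and 50 nM biotinylated H3K9me3 peptide was read by AlphaScreen. Buffer was PBS pH 7.4 with 0.01% Tween-20. Incubations ran 30 min at room temperature, with 10 ug/mL donor/acceptor beads.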
BAZ2B inh – qHTS Assay for Inhibitors of BAZ2B | Bromodomain adjacent to zinc finger domain protein 2B (Homo sapiens), Q9UIF8 | AlphaScreen BAZ2B-H3K14Ac peptide displacement | Potency, µM (series often up to 114 µM), actives largely listed as inhibitors | hit rate 4.4% among 360,000 | AID 504333, 2011; note: nearly all actives have a fitted effect of over 60% in size
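AlphaScreen luminescence quantifies BAZ2B engagement of H3K14Ac peptide; the protein and biotinylated peptide are both at 50 nM final, buffer PBS pH 7.4 with 0.01% Tween-20, all steps at room temperature.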
G9a inh – qHTS Assay for Inhibitors of Histone Lysine Methyltransferase G9a; Histone-lysine N-methyltransferase EHMT2 (Homo sapiens), Q96KQ7; G9a H3K9 monomethylation, AlphaScreen, 2 h; Potency, µM (highest dose often 102 µM), hits mostly inhibitors; hit rate 8.8% among 350,000; AID 504332, 2011; note: nearly all actives have a fitted effect of over 75% in size
Target sequence (Q96KQ7 913-1193 limits assumed): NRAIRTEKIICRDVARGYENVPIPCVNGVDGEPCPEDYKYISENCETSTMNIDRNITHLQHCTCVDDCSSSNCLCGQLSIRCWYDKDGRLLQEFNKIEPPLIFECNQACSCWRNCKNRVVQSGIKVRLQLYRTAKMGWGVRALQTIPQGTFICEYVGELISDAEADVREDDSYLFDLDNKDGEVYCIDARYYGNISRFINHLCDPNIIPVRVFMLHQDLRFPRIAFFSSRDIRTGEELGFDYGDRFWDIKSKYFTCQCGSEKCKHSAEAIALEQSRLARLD
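Enzyme 20 nM + cpd, 15 min RT; add b-H3K9 pep 500 nM / SAM 20 uM; 2 h RT; anti-H3K9me1 Ab 0.5 ug/mL + SA donor / anti-rabbit acceptor beads 20 ug/mL each, 10 min; AlphaScreen read.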
JMJD2A Tudor – qHTS Assay for Inhibitors of JMJD2A-Tudor Domain | Lysine-specific demethylase 4A (Homo sapiens), O75164 | AlphaScreen JMJD2A-Tudor / H3K4me3 peptide binding | Potency, µM (titrated, usually from 114 µM), most hits filed as inhibitors | hit rate 4.4% among 390,000 | AID 504339, 2011; note: nearly all actives have a fitted effect of over 50% in size
Sfp inh – qHTS Assay for Inhibitors of Bacillus subtilis Sfp phosphopantetheinyl transferase (PPTase); Potency, µM, usual class: inhibitors; AID 1490, 2009; Biochemical Sfp PPTase activity, qHTS; hit rate 3.5% among 310,000; 4'-phosphopantetheinyl transferase ffp (Bacillus subtilis), Q9F4F7;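 note: the enzyme is Sfp with the accession as filed and its product quenches rhodamine fluorescence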
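With Hepes-Na pH 7.6 buffer containing 10 mM MgCl2, Sfp (15 nM) modified BHQ-2-YbbR (12.5 uM) using rhodamine-CoA (5 uM). Two reads 30 minutes apart at 525/598 nm yielded each well's rate.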
Of the large screens only hits and unclear results are named; the others gave an inactive call; ! = a repeat was not active. Calls come from the whole dose curve; as a rule, active = well fitted curve in the direction sought with a large enough effect; inconclusive = small, poorly fitted or top-dose-only effect, or another doubt; inactive = no such curve, though single readings can be large; an effect the other way counts as inactive or inconclusive.

O=C1C=C(c2ccc3cc[nH]c3c2)C[C@@H](c2ccc3c(c2)OCO3)C1	HP1b binding inh inconclusive, BAZ2B inh 50.1µM, JMJD2A Tudor 56.2µM (no result: Sfp inh)
COCCn1c(C)cc(O)c(C(c2ccc(Cl)cc2)N2CCCCC2)c1=O (stereo unspecified)	G9a inh inconclusive (no result: Sfp inh)
COc1ccc(Nc2nc(C(=O)N(CCO)Cc3ccccc3)cs2)cc1	BAZ2B inh 50.1µM, G9a inh 44.7µM
CCOc1ccc(OCC)c(NC(=O)CN2CCN(CC)CC2)c1	HP1b binding inh inconclusive, BAZ2B inh inconclusive, G9a inh 20µM, JMJD2A Tudor 0.891µM
O=C(O)CSc1ccc(Oc2ccc(SCC(=O)O)cc2)cc1	none (no result: G9a inh)
O=C1NCCN1Cc1ccccc1F	G9a inh 44.7µM
CC(C)(C)C(=O)NCc1ccc(C(=O)CN2C(=O)NC3(CCCC3)C2=O)s1	none (no result: Sfp inh)
COC1=C(OC)C(=O)C(Sc2ccc3ccccc3c2)=CC1=O	HP1b binding inh 4.5µM, JMJD2A Tudor 3.5µM (no result: BAZ2B inh, G9a inh, Sfp inh)
O=C(NCCCn1ccnc1)/C(=C\c1cccs1)NC(=O)c1ccccc1	none
O=C(c1ccc(N2CCCCC2)c([N+](=O)[O-])c1)N1CCOCC1	none
CC12CCC(/C(=N/O)C1=O)C2(C)C (stereo unspecified)	none (no result: BAZ2B inh, G9a inh)
Cc1cc(Oc2ccccc2)nc(-c2ccccc2O)n1	none
COc1ccc(C2Nc3ccccc3C(=O)N2CCc2ccccc2)cc1COc1ccc(NC(C)=O)cc1 (stereo unspecified)	none (no result: HP1b binding inh, BAZ2B inh, G9a inh, Sfp inh)
NS(=O)(=O)c1ccc(NC(=O)CN2CCN(S(=O)(=O)c3cccs3)CC2)cc1	G9a inh 50µM (no result: Sfp inh)
CC(=O)NC1C(=O)N(CCN2CCOCC2)c2ccc(Cl)cc21 (stereo unspecified)	HP1b binding inh inconclusive, BAZ2B inh 8.9µM, G9a inh 32µM, JMJD2A Tudor 13µM, Sfp inh inconclusive
C[n+]1cc(-c2ccccc2)n2c1CCCCC2	BAZ2B inh 45µM, G9a inh 71µM
COc1ccc(N2CCN(c3oc(COc4ccccc4Cl)nc3C#N)CC2)cc1	HP1b binding inh inconclusive, BAZ2B inh 7.9µM, G9a inh 10µM, JMJD2A Tudor inconclusive
O=C(O)C1CCN(Cc2oc(CO)cc(=O)c2O)C1 (stereo unspecified)	JMJD2A Tudor inconclusive (no result: BAZ2B inh, G9a inh, Sfp inh)
COCCn1c(=N)c(C(=O)NCc2ccco2)cc2c(=O)n3ccccc3nc21	G9a inh 56µM
COc1ccc(CN2CCC(Cc3ccccc3)CC2)c(C)c1C	BAZ2B inh inconclusive, G9a inh inconclusive, JMJD2A Tudor 28µM
COC(=O)c1sccc1S(=O)(=O)N(CC(=O)NCc1ccccc1)c1ccccc1	none (no result: Sfp inh)
COCCn1nnnc1C(c1ccccc1OC)N1CCN(C(=O)c2ccco2)CC1 (stereo unspecified)	G9a inh 50.1µM, JMJD2A Tudor inconclusive
Cc1ccccc1COc1ccc(/C=C(\C#N)C(N)=O)cc1	none
C=CCn1c(CC#N)nnc1N1CCOCC1	BAZ2B inh 50µM, G9a inh inconclusive, JMJD2A Tudor inconclusive
CO/N=C/C1C(=O)NN=C1c1ccccc1 (stereo unspecified)	BAZ2B inh inconclusive, G9a inh inconclusive, JMJD2A Tudor 12.6µM
COC(=O)N1C2CC3(C)C=C(C)OC1(C)C3c1ccccc12 (stereo unspecified)	none (no result: HP1b binding inh, BAZ2B inh, G9a inh, JMJD2A Tudor)
N/C(=N\OC(=O)C12CC3CC(CC(C3)C1)C2)c1ccccn1	none
COC(=O)c1sccc1-c1ccc(C(N)=O)o1	BAZ2B inh inconclusive, G9a inh 50.1µM (no result: HP1b binding inh, JMJD2A Tudor)
CCN(CC(=O)NCc1ccc(F)cc1)C(=O)c1ccc(C)o1	none
Cc1cc(C)c(S(=O)(=O)Nc2cc(SCC(=O)O)c(O)c3ccccc23)cc1C	BAZ2B inh 40µM, G9a inh 2.2µM, JMJD2A Tudor 22µM, Sfp inh 8.9µM
CC(=O)Nc1cccc(S(=O)(=O)N2CCCN(S(=O)(=O)c3ccc4c(c3)OCCO4)CC2)c1	none (no result: HP1b binding inh, BAZ2B inh, G9a inh, Sfp inh)
CCN(CC)CCN(C(=O)c1ccc2ccccc2c1)c1nc2ccc(F)cc2s1	G9a inh 45µM, JMJD2A Tudor inconclusive
OCCNc1ncnc2c1c(-c1ccccc1)c(-c1ccccc1)n2Cc1ccco1	BAZ2B inh 50µM, G9a inh 18µM, JMJD2A Tudor 56µM
COc1ccc(CN(C(=O)CN2C(=O)c3ccccc3S2(=O)=O)C(C(=O)NCC2CCCO2)c2ccco2)cc1 (stereo unspecified)	none
O=C(CN1C(=O)C2C3C=CC(C3)C2C1=O)Nc1nc2ccccc2[nH]1 (stereo unspecified)	G9a inh 79µM, JMJD2A Tudor 11µM
O=C(COC(=O)/C=C/c1cccc([N+](=O)[O-])c1)Nc1cccnc1Cl	none (no result: BAZ2B inh, G9a inh, Sfp inh)
N#Cc1ccc(CN2CCCC3(CCNCC3)C2)cc1	none (no result: HP1b binding inh, BAZ2B inh, JMJD2A Tudor)
O=C(CSc1nc2ccsc2c(=O)n1Cc1ccccc1F)NCc1ccccc1	none (no result: Sfp inh)
O=C(CSc1ncccn1)NNC(=O)c1ccccc1	none (no result: BAZ2B inh, G9a inh, Sfp inh)
CCC(=O)N1CCc2cc(S(=O)(=O)NC(CC(C)C)C(=O)NCc3cccc(OC)c3)ccc21 (stereo unspecified)	none (no result: BAZ2B inh, Sfp inh)
COc1cc2c(s1)c1cnn(Cc3ccccc3F)c(=O)c1n2C	none (no result: HP1b binding inh, BAZ2B inh, G9a inh, Sfp inh)
COc1ccc(-n2nc(C(=O)NCC(=O)Nc3ccccn3)c3ccccc3c2=O)cc1Cl	BAZ2B inh inconclusive, JMJD2A Tudor 32µM, Sfp inh inconclusive
O=C(NCc1cccs1)c1nn(-c2ccccc2Cl)nc1CO	G9a inh inconclusive (no result: Sfp inh)
CC(C)CSc1ccc(S(=O)(=O)NCC(=O)O)cc1[N+](=O)[O-]	G9a inh 50.1µM
CC(=O)c1sc(-c2ccccn2)nc1C	G9a inh 35µM (no result: HP1b binding inh, JMJD2A Tudor)
O=c1[nH]cnc2c1ncn2[C@H]1C[C@H](O)[C@@H](CO)O1	none (no result: BAZ2B inh, G9a inh, Sfp inh)
COc1ccc(OC)c(CN2CCC(C(=O)N3CCN(c4ccccc4F)CC3)CC2)c1	HP1b binding inh inconclusive, BAZ2B inh inconclusive, G9a inh 10µM, JMJD2A Tudor 1.4µM
CCOC(=O)C(C)N1C(=O)S/C(=C/c2cc(C)n(-c3ccccn3)c2C)C1=O (stereo unspecified)	BAZ2B inh inconclusive, JMJD2A Tudor 56.2µM
O=C(C1CCN(Cc2ccccc2)CC1)N1CCN(C/C=C/c2ccccc2)CC1	HP1b binding inh inconclusive, BAZ2B inh inconclusive, G9a inh 14.1µM, JMJD2A Tudor inconclusive
O=C(NCCCN1CCOCC1)c1ccc(/C=C2\Oc3ccccc3N(Cc3ccccc3F)C2=O)cc1	none
